Experimental findings from ChEMBL document CHEMBL4513216, “Probing the Open Global Health Chemical Diversity Library for Multistage-Active Starting Points for Next-Generation Antimalarials” (ACS Infect Dis, 2020) are described below.

Out of some 69,000 compounds screened, about 8,600 (12%) showed an effect of 50% or more. What follows is part of a selection rich in strong results, with near analogues and random picks from the rest.

In the assay the test system is Plasmodium berghei. The assay can be described thus: Screen against P. berghei liver stage (PbLuc), transformed with Luciferase, at 10uM. The class given is functional, HepG2. The conditions noted are these: tested at 10 uM.
On to `O=C1O[C@@H]2CN(c3ccc(Cl)cn3)C[C@@H]2N1CCc1ccc(F)cc1`, for which the INHIBITION is -2.04%.

With `CN1CCN(Cc2cnc3n2CCN(C(=O)c2cnccn2)C3)CC1`, the INHIBITION was 20.6%.

Take `OCCN1CCN(Cc2coc(-c3ccccc3)n2)CC1`: the INHIBITION worked out at 59%.

Turning to `COc1ccc(C)cc1CN(CC(N)=O)C(C)C`, the INHIBITION worked out at -4.63%.

As to `COc1cccc(CN(C)C(=O)c2csc(-c3nnc[nH]3)n2)c1`, the INHIBITION is 40.9%.

On to `O=C(c1ccccn1)N1CCC2(CC1)COC(COc1cccnc1)C2` (centres undefined), for which the INHIBITION is listed as 5.67%.

Consider `O=C(CN1CCC(c2ccccc2)C1)NCC(F)(F)F` (centres undefined), for which the INHIBITION came to 37.8%.

Consider `O=C(c1cccc(F)c1)N1CCC2(CC1)CN(c1ccccn1)CCO2`, for which the INHIBITION came to 57.9%.

Take `CN(C)C(=O)COC1COC2(CCN(CC3CC3)CC2)C1` (centres undefined): the INHIBITION is 37.6%.

As for `CN(C)[C@H]1CCCCN(C(=O)c2cccc(N3CCS(=O)(=O)CC3)c2)C1`, the INHIBITION was 30.9%.

As for `CCn1ncc2c1C(COC)N(C(=O)Cc1cccs1)CC2` (centres undefined), the INHIBITION was 25.8%.

In the case of `C[C@]1(O)CN(CC(=O)N2CCCC2)CC[C@@H]1Oc1cccc(F)c1`, the INHIBITION is 41.2%.

For the molecule `Cc1cccc(CN2C(=O)CCC23CCN(Cc2cccn2C)CC3)n1`, the INHIBITION is given as 24.9%.

With `CC(C)N1CCC2(CC1)CC(CC(N)=O)c1ccc(F)cc12` (centres undefined), the INHIBITION is given as 58.7%.

Turning to `COC(=O)CN1Cc2cc3c(cc2NCCC1=O)OCO3`, the INHIBITION is 41.1%.

Consider `Cn1nc(-c2ccccc2)c(Br)c1C(=O)O`, for which the INHIBITION is on record as 36.9%.

For the molecule `CCC(=O)NC(Cc1cc(N(C)C)nc(C2CC2)n1)c1ccccc1` (centres undefined), the INHIBITION is 33.8%.

In the case of `COc1ccc(OC)c(-n2nnnc2SCC2CCCCO2)c1` (centres undefined), the INHIBITION is 20.9%.

Take `CC(=O)c1ccc(N2CCCC(CO)(Cc3ccccc3C)C2)nc1` (centres undefined): the INHIBITION came to 75.6%.

For `O=C1[C@@H]2CC[C@@H](CN(S(=O)(=O)c3ccccc3)C2)N1Cc1cscn1`, the INHIBITION worked out at 25.1%.

As for `CC(C)c1nnc(CN2CCC3(CC2)Nc2ccccc2NC3=O)o1`, the INHIBITION is -20.7%.

Consider `CCCc1noc(C2CCN(S(=O)(=O)c3cccs3)CC2)n1`, for which the INHIBITION was 4.97%.

Turning to `CNC(=O)c1sc2ncccc2c1C1CCN(C(=O)CCOC)C1` (centres undefined), the INHIBITION was -7.525%.

For `CC(C)N1CC2(CCCN(c3ccccn3)C2)CCC1=O` (centres undefined), the INHIBITION was found to be -9.18%.

In the case of `CC(=O)N1CCc2c(nc(N(C)C)nc2NCCCn2ccnc2C)C1`, the INHIBITION was found to be 71.3%.

With `COc1ccc2c(c1OC)Cc1c-2nc(N)c(C#N)c1C1CCOC1` (centres undefined), the INHIBITION amounted to 40.5%.

For `OCCn1cc(CN2CCN(CCOCC(F)(F)F)CC2)cn1`, the INHIBITION is given as 54.9%.

For `CCn1cc(NC(=O)NCc2ccc(CO)c(F)c2)cn1`, the INHIBITION turned out to be -59.4%.

`Cn1cc(Cl)cc1C(=O)N1CCC2(CCCN(CC3CCC3)C2=O)C1` (centres undefined): the INHIBITION was determined as 19.5%.

Take `Cn1ncc2c(N3CC(N4CCCCC4)C3)nc(-c3ccncc3)nc21`: the INHIBITION is on record as 22.6%.

For the molecule `CC1=N[C@@]2(CC[C@@H]3CN(C(=O)NCCc4ccccc4)C[C@@H]32)C(=O)N1`, the INHIBITION is recorded as 13.6%.

For the molecule `c1ccc(-c2nnc(C3CCCN(CC4CCCCC4)C3)o2)nc1` (centres undefined), the INHIBITION is 7.52%.

On to `Cc1cc(=O)n(CC(=O)NCC2CCCO2)c(-c2ccccc2)n1` (centres undefined), for which the INHIBITION is on record as 21%.

Regarding `CC(C)(C)CC(=O)NCCn1ccc(-c2ccncc2)n1`, the INHIBITION was determined as -4.99%.

Turning to `CNC(=O)C1CCC2(CCN(c3nncs3)CC2)CO1` (centres undefined), the INHIBITION is on record as 61.9%.

With `O=C(c1cc2c(s1)CCC2)N1CCN(c2cnccn2)CC1`, the INHIBITION turned out to be -8.66%.

For the molecule `COc1ncc(CN2CCCC2c2[nH]ncc2C(=O)N(C)C)cn1` (centres undefined), the INHIBITION is on record as 3.48%.

As to `Cc1csc(CN2CCC3(CC2)COC(COc2ccccn2)C3)n1` (centres undefined), the INHIBITION came out at 47.5%.

As to `CCCN(Cc1cccnc1)C1CC(C)(C)NC(C)(C)C1`, the INHIBITION is 10%.

Regarding `CCc1ncc(CN[C@@H]2CCCN(C(C)=O)[C@H]2c2ccc(C)s2)cn1`, the INHIBITION came to 23.2%.

For `Cc1nc(Cn2c3c(ccc2=O)CCN(CC2CC2)CC3)cs1`, the INHIBITION was -8.85%.

Take `COc1ccc(-n2ccc(C(=O)NCCN3CCCCC3)n2)cc1`: the INHIBITION came to 40.2%.

Take `Cc1nn(C)c(C)c1CNCc1ccc(N2CCOCC2)nc1`: the INHIBITION is reported as 32.8%.

As to `O=C(C1NCCc2[nH]cnc21)N1CCC2(CC1)CNc1ccccc12` (centres undefined), the INHIBITION is given as -15.8%.

Regarding `c1ccc(C2CCN(c3cncc(-n4cccn4)n3)CC2)cc1`, the INHIBITION turned out to be 85.1%.

For the molecule `CCCc1n[nH]c(C2CN(Cc3nnc(C4CC4)o3)CCO2)n1` (centres undefined), the INHIBITION is given as 52%.

`CS(=O)(=O)NCCC(=O)Nc1ccccc1N1CCc2ccccc21`: the INHIBITION is 40.5%.

With `FC(F)(F)c1cccc(OC2CCN(Cc3c[nH]cn3)CC2)c1`, the INHIBITION stood at 88%.

In the case of `Cn1cnc2c1C(COCC1CCOCC1)CN(c1ncccn1)C2` (centres undefined), the INHIBITION was 33.4%.

As to `CC(C)NC(=O)c1nnc2ccc(N3CCOCC3)cc2n1`, the INHIBITION was determined as -3.11%.

`Cc1nc(C(C)C)ncc1C(=O)N1CCc2c(nc(N(C)C)[nH]c2=O)C1`: the INHIBITION stood at 50.1%.

Consider `Cc1nn(C)c(N(C)C)c1CNCC(O)c1ccccc1F` (centres undefined), for which the INHIBITION is listed as 25.1%.

In the case of `CC(CNC(=O)N1CCSCC1)Cc1cccs1` (centres undefined), the INHIBITION came out at -18.2%.

On to `COc1cccc(CN2CCOC(c3cnccn3)C2)c1F` (centres undefined), for which the INHIBITION is on record as -18.9%.
